The full list was thinned out, with hits kept by preference.
MARV entry inh – blocks Marburg virus binding to or entry into cells; Marburg virus pseudotyped entry inhibition, cell reporter; Potency, µM (titrated, usually from 37.8 µM), for inactives: top-dose activity change, negative = inhibition, hits mostly inhibitors; actives 1.8% (n = 300,000); calls by dose curve; tested in HEK293 cells; further: potency means the concentration at half of the fitted maximal effect; on the % scale 0 is the no-effect control and ±100 the full control effect
VACV mCherry inh – vaccinia inhibition (mCherry reporter) | Vaccinia virus mCherry reporter infection, fluorescence | Potency, µM (titrated, usually from 36.5 µM), for inactives: at the top dose activity change, negative = inhibition, hits mostly inhibitors | actives 0.63% (n = 310,000); calls by dose curve; tested in A549 cells; further: potency means the concentration at half of the fitted maximal effect; on the % scale 0 is the no-effect control and ±100 the full control effect; nearly all actives have a fitted effect of over 35% in size
Shiga toxin inh – blocks Shiga toxin action in Vero cells. Vero cells, Shiga toxin protein synthesis inhibition reporter. inhibition, % at 38.7 µM. actives 9.2% (n = 290,000). AID 2315; in the data active means inhibition mostly above about 28%, no sharp cut-off; inactive means mostly below about 43%; further: 0% is about no effect
Vaccinia Venus – vaccinia inhibition (Venus reporter). AID 720580. actives 0.46% (n = 330,000). Potency, µM (titrated, usually from 36.5 µM), inactives show top-dose activity change, negative = inhibition, most hits filed as inhibitors. Vaccinia virus Venus reporter expression, fluorescence; calls by dose curve; tested in A549 cells; further: potency means the concentration at half of the fitted maximal effect; on the % scale 0 is the no-effect control and ±100 the full control effect; nearly all actives have a fitted effect of over 30% in size
LASV entry inh – blocks Lassa virus binding to or entry into cells; Lassa virus pseudotype entry inhibition, cell reporter; Potency, µM (doses to about 37.9 µM), without a hit: top-dose activity change, negative = inhibition, actives largely listed as inhibitors; actives 1.2% (n = 300,000); AID 540256; calls by dose curve; tested in HEK293 cells; further: potency means the concentration at half of the fitted maximal effect; on the % scale 0 is the no-effect control and ±100 the full control effect; nearly all actives have a fitted effect of over 50% in size
CHX counter – counter-screen hit for Shiga toxin inhibitors, cycloheximide; actives 12% (n = 300,000); cell reporter, cycloheximide protein synthesis inhibition counterscreen; AID 2314; max response, %; in the data active means max response mostly above about 13%, no sharp cut-off; inactive means mostly below about 14%; further: read at 38.3 µM for the half of the compounds with a filed dose; 0% is about no effect
An asterisk follows results filed as active; [ ] = remark or other dose.

Screening COc1ccccc1OCCNC(=O)c1ccc(C)c(S(=O)(=O)N2CCOCC2)c1 returned MARV entry inh 0.2%, VACV mCherry inh -19.3%, Vaccinia Venus -20.4% and LASV entry inh -6.9%.
COc1ccc(Cn2nnnc2C(c2cc3cccc(C)c3[nH]c2=O)N2CCOCC2)cc1 (stereo unspecified) was read as MARV entry inh -4.1%, Shiga toxin inh 35.1*, LASV entry inh -12.2% and CHX counter 19.7.
For O=C1c2ccccc2C(=O)N1Cc1cc(-c2ccccc2)no1 the results were MARV entry inh 21.9%, VACV mCherry inh inactive, Shiga toxin inh 27.3*, Vaccinia Venus -2.7%, LASV entry inh -5.7% and CHX counter 19.1*.
For O=C1c2ccccc2C(=O)C1c1ccc2ccccc2n1 the results were MARV entry inh inconclusive, VACV mCherry inh 15.6%, Shiga toxin inh 78.5*, Vaccinia Venus -8.8%, LASV entry inh 5.8µM* and CHX counter 34.3*.
For O=C(c1cccc([N+](=O)[O-])c1)c1ccccn1 the results were Shiga toxin inh 4.8 and CHX counter 1.3.
For CCC1(CC)Nc2ccccc2C(=O)N1c1ccc(NC(C)=O)cc1 the results were MARV entry inh -29.0%, Shiga toxin inh 17.5, Vaccinia Venus -9.3%, LASV entry inh -4.9% and CHX counter 11.7*.
COc1ccc(NC(=O)N2CCN(S(C)(=O)=O)CC2)c(OC)c1 was read as MARV entry inh inconclusive, VACV mCherry inh -5.3%, Shiga toxin inh 42.6, Vaccinia Venus 3.0%, LASV entry inh -5.4% and CHX counter -1.2.
For C=CCn1c(=S)[nH]c2ccc(Br)cc2c1=O the results were MARV entry inh 18.4%, VACV mCherry inh -2.5%, Shiga toxin inh -21.1, Vaccinia Venus -15.6%, LASV entry inh 1.6% and CHX counter -2.4.
`Cc1ccc(NC(=O)Cn2cc([N+](=O)[O-])nc2C)cc1C` gave Shiga toxin inh -4.3 and CHX counter -2.1.
`COc1ccc(Cn2c(CNC(=O)c3ccc(N(C)C)cc3)nc3cccnc32)cc1` gave VACV mCherry inh -15.6%, Vaccinia Venus -17.4% and LASV entry inh -11.5%[46.1 µM].
`CC(=O)Nc1ccc(NC(=O)c2nc(S(=O)(=O)Cc3cccc(C)c3)ncc2Cl)cc1` gave MARV entry inh -13.4%[46.1 µM], VACV mCherry inh inactive, Shiga toxin inh 99.1*, Vaccinia Venus -8.5%, LASV entry inh inconclusive and CHX counter 45.7*.
For OCCCNc1c2c(nc3cc(-c4ccc(Cl)cc4)nn13)CCC2 the results were Shiga toxin inh 40.4* and CHX counter 5.9*.
Screening COCCNC(=O)c1ccccc1NC(=O)c1nsc2ccccc12 returned VACV mCherry inh -3.9%, Vaccinia Venus -18.1% and LASV entry inh 23.0%[46.1 µM].
COc1ccc(C(C)=O)cc1CC(C(=O)c1ccc(C)cc1)N(C)C (stereo unspecified) was read as MARV entry inh 8.0%, Shiga toxin inh -3.0 and CHX counter -3.0.
Cc1cccc(-c2nnc(SCC(=O)NC3CCCC3)o2)c1 was read as MARV entry inh inconclusive, VACV mCherry inh -13.0%, Shiga toxin inh 25.9, Vaccinia Venus -20.8%, LASV entry inh 10.0%[46.1 µM] and CHX counter -3.3.
`COc1ccc2nc(S(=O)Cc3ncc(C)c(OC)c3C)[nH]c2c1` (stereo unspecified) gave MARV entry inh -1.3%, VACV mCherry inh -1.2%, Shiga toxin inh 14.3, Vaccinia Venus -17.4%, LASV entry inh -28.3% and CHX counter 7.5.
For COc1ccnc(CSC(N)=Nc2ccccc2OC)c1 the results were MARV entry inh 12.2%, VACV mCherry inh inactive, Shiga toxin inh 91.3*, Vaccinia Venus -12.5%, LASV entry inh 2.9% and CHX counter 75.5*.
Cc1ccc(NC(=O)N2CCC(NC(=O)c3ccccc3C)CC2)cc1 was read as MARV entry inh 14.2%, Shiga toxin inh 22.4, LASV entry inh 1.8% and CHX counter -1.3.
O=C(Nc1ccc(Br)cc1)C1CCCC1 was read as MARV entry inh 8.5%, VACV mCherry inh -3.6%, Shiga toxin inh 5.9, Vaccinia Venus -15.8%, LASV entry inh 5.3% and CHX counter 5.9.
`CCCCCCCCC(=O)N/N=C(\C)c1ccco1` gave MARV entry inh 18.0%, VACV mCherry inh -1.1%, Shiga toxin inh 4.7, Vaccinia Venus -4.7%, LASV entry inh -12.6% and CHX counter -2.2.
For CCN1CCN(c2nc(N(C)c3ccccc3)nc(N)c2[N+](=O)[O-])CC1 the results were MARV entry inh -25.5%[46.1 µM], VACV mCherry inh inactive, Shiga toxin inh -10.4, Vaccinia Venus -10.0%, LASV entry inh -17.6% and CHX counter 0.9.
Cc1ccc2cc(C(c3nnnn3Cc3ccccc3)N3CCN(c4ccccc4)CC3)c(=O)[nH]c2c1 (stereo unspecified) was read as MARV entry inh 20.6µM*, Shiga toxin inh -20.6, LASV entry inh -18.5% and CHX counter -5.1.
`O=C(Nc1ccc(S(=O)(=O)NCc2ccco2)cc1)c1cccc(F)c1` gave MARV entry inh -13.1%, VACV mCherry inh -8.3%, Shiga toxin inh 37.4*, Vaccinia Venus -5.6%, LASV entry inh -0.9% and CHX counter 17.7.
Screening Cc1ccc2nc(NC(=O)c3ccc(-c4nc5ccccc5s4)s3)sc2c1 returned MARV entry inh -4.6%, VACV mCherry inh -10.9%, Shiga toxin inh 86.3*, Vaccinia Venus -12.2%, LASV entry inh 23.6% and CHX counter 50.6*.
COCCn1c(C)cc(/C=C2\NC(=S)N(C)C2=O)c1C was read as MARV entry inh -34.1%, Shiga toxin inh 46.9*, LASV entry inh 28.8% and CHX counter 17.2*.
`CCOc1ccc2c(c1)S/C(=C\c1cccs1)C(=O)N2` gave Shiga toxin inh 68.7* and CHX counter 31.4*.
Screening Cc1ncc(/C=C2\C(=O)Nc3ccccc32)[nH]1 returned MARV entry inh 16.8%, VACV mCherry inh inconclusive, Shiga toxin inh 40.2*, Vaccinia Venus -15.7%, LASV entry inh inconclusive and CHX counter 26.2*.
`O=C(NCc1cccs1)c1nc(-c2cccs2)no1` gave Shiga toxin inh 66.1* and CHX counter 21.1*.
`CCOc1ccc(N(CC(=O)NC(C)C)C(=O)CCC(=O)Nc2ccccn2)cc1` gave Shiga toxin inh -6.9 and CHX counter 5.7.
Screening O=C(CCCSc1ccccc1)Nc1ccc(Cl)c(S(=O)(=O)N2CCOCC2)c1 returned MARV entry inh inconclusive, VACV mCherry inh inconclusive, Vaccinia Venus -29.9% and LASV entry inh inconclusive.
`CCOC(=O)N1N=C(c2ccccc2)CC1(O)C(C)(F)F` (stereo unspecified) gave MARV entry inh -2.8%[46.1 µM], VACV mCherry inh inactive, Shiga toxin inh -7.0, Vaccinia Venus -16.4%, LASV entry inh -26.0%[46.1 µM] and CHX counter -2.1.
`CN(C)/C=C(\C#N)C(=O)Nc1ccc(F)c(Cl)c1` gave Shiga toxin inh 52.2* and CHX counter 24.0*.
For COc1ccc2c(C)c(Cc3ccccc3)c(=O)oc2c1OC the results were Shiga toxin inh 14.3 and CHX counter 1.2.
For Cc1ccc(CN2C(=O)C3(c4ccccc42)N(c2cccc(C(F)(F)F)c2)C(=O)CS3(=O)=O)cc1 (stereo unspecified) the results were VACV mCherry inh 17.2%, Vaccinia Venus 8.7% and LASV entry inh -18.9%[46.1 µM].
